Hit rate of the full screen: of about 1,100 compounds, about 390 (35%) were called active. Roughly 30% stayed inconclusive and do not appear here. This is one part of the list. Values without a mark were called inactive. Calls follow the shape of the dose curve; as a rule, active = well fitted inhibition curve with a large enough effect; inconclusive = small, poorly fitted or top-dose-only effect; inactive = flat fitted curve, though single readings scatter.
The compounds below were run against Luciferin 4-monooxygenase (Photinus pyralis) (UniProt P08659) (assay: qHTS of Nrf2 Activators: Hit Validation in Secondary FLuc Assay). Conditions: firefly luciferase inhibition counter-screen, luminescence; series mostly up to 57.5 µM; activity, negative = inhibition: at the top concentration.
Procedure, shortened: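 Counter-screen on purified firefly luciferase with ATP and D-luciferin at Km concentrations; compounds flagged if they inhibit the enzyme, indicating possible reporter stabilization rather than ARE activation.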
With Cc1cc(C)c2oc(-c3ccc(C)c(NC(=O)/C=C/c4ccco4)c3)nc2c1 the Potency was 2.39 µM (active). In the case of Cc1ccccc1CS(=O)(=O)c1cnc2ccccc2n1, the “activity, negative = inhibition” value is reported as -24.2%. For Cc1nnc2n1N=CC=C(c1ccccc1)S2, the “activity, negative = inhibition” value was -5.49%. For CN(C)CCNC(=O)c1cccc2ccc(-c3ccc(-c4ccccc4)cc3)nc12, the “activity, negative = inhibition” value was -22.3%. In the case of COc1ccc(N(CCCN2C(=O)c3cccc4cccc(c34)C2=O)C(=O)c2cccc(OC)c2)cc1, the “activity, negative = inhibition” value is reported as 4.49%. Oc1ccc(NCc2cccc(OCc3ccc(F)cc3)c2)cc1 was tested, and the Potency was 3.38 µM (active). In the case of CSc1nnc(-c2ccco2)c(-c2ccco2)n1, the Potency is reported as 4.78 µM (active). For CNc1ccccc(C(=O)/C=C/c2ccccc2OC)c1=O, the Potency was 5.36 µM (active). With Cc1cccc(NC(=O)C2CC(=O)N/C(=N/N=C/c3ccco3)S2)c1 (stereo not drawn) the “activity, negative = inhibition” value was -25.3%. With N#Cc1nc(-c2ccco2)oc1N1CCCC1 the “activity, negative = inhibition” value was 6.93%. With O=C(CSc1cccc[n+]1[O-])Nc1cc([N+](=O)[O-])ccc1Cl the “activity, negative = inhibition” value was -5.19%. With Cc1cccn2c(=O)c(C=NCCO)c(NCc3ccco3)nc12 the “activity, negative = inhibition” value was -5.84%. In the case of C#CCSc1nc(-c2cccs2)ccc1C#N, the “activity, negative = inhibition” value is reported as -22.8%. With O=C(N/N=C/C(Br)=C/c1ccccc1)c1ccc([N+](=O)[O-])cc1 the “activity, negative = inhibition” value was -28.9%. In the case of O=C(/C=C/c1ccc2c(c1)OCO2)c1ccc(O)cc1O, the Potency is reported as 1.9 µM (active). O=[N+]([O-])c1ccccc1N/N=C/c1c[nH]c2ccccc12 was tested, and the Potency was 0.601 µM (active). With O=C(CN1CC(=O)Oc2ccccc21)OCC(=O)c1ccc(F)cc1 the “activity, negative = inhibition” value was -0.826%. For CC(=O)Oc1ccc(-c2nc3c(C)cccc3c(=O)o2)cc1, the “activity, negative = inhibition” value was -26.3%. With N/C(=N\OC(=O)c1cc(Cl)ccc1Cl)c1ccncc1 the Potency was 15.1 µM (active). C/C(=N\NC(=O)c1c[nH]c2ccccc12)c1ccco1 was tested, and the Potency was 7.57 µM (active). With O=[N+]([O-])c1cncc([N+](=O)[O-])c1Nc1cccc(O)c1 the “activity, negative = inhibition” value was 6.84%. With Nn1c(-c2ccccc2)nc2cc(Cl)ccc2c1=O the “activity, negative = inhibition” value was -1.21%. For COC(=O)c1ccccc1NC(=O)/C=C/c1ccco1, the Potency was 8.49 µM (active). CCc1nc(Nc2cccc(F)c2)c2oc3ccccc3c2n1 was tested, and the “activity, negative = inhibition” value was -22.6%. With Cn1c(/C=C/c2cccc(Br)c2)nc2ccccc2c1=O the Potency was 10.7 µM (active). Clc1ccsc1-c1csc(-c2cccnc2)n1 was tested, and the Potency was 3.38 µM (active). CN1CCN(S(=O)(=O)c2ccc(Sc3nnnn3-c3ccccc3)c([N+](=O)[O-])c2)CC1 was tested, and the “activity, negative = inhibition” value was -15.7%. For Cc1cc2c(cc1C)N(C(=O)CCl)CC(=O)N2, the “activity, negative = inhibition” value was -9.54%. With COc1cccc(C(=O)Nc2cc(Cl)c(O)c(Cl)c2)c1 the Potency was 12 µM (active). Cc1ccc(C)c(NC(=O)COC(=O)c2cc(=O)c3ccccc3o2)c1 was tested, and the “activity, negative = inhibition” value was -12%. COc1ccc(Cl)cc1NC(=O)c1cc(-c2ccccc2O)n[nH]1 was tested, and the “activity, negative = inhibition” value was -23.7%. For COc1ccccc1C(=O)COC(=O)c1cccs1, the Potency was 2.69 µM (active). In the case of Cn1c(SCC(=O)N/N=C/C=C\c2ccccc2[N+](=O)[O-])nc2ccccc21, the “activity, negative = inhibition” value is reported as -28.9%. For Cc1noc(C)c1-c1ccc2ncnc(NCC3CCCCN3C)c2c1 (stereo not drawn), the “activity, negative = inhibition” value was 8.17%. For Cc1ccc2ccc(C3C(=O)c4ccccc4C3=O)nc2c1, the Potency was 0.269 µM (active). Cc1c(=O)n(OCc2ccccc2)c2ccccc2[n+]1[O-] was tested, and the “activity, negative = inhibition” value was -2.37%. With O=C(COC(=O)/C=C/c1ccco1)NCc1ccccc1Cl the “activity, negative = inhibition” value was -23.7%. In the case of COc1ccccc1NC(=O)CSc1ccc(-c2ccco2)nn1, the Potency is reported as 15.1 µM (active). In the case of COc1ccccc1NC(=O)C(=O)Nc1ccccn1, the Potency is reported as 1.69 µM (active). With Cc1cc(C)cc(NC(=O)/C=C/c2ccc([N+](=O)[O-])s2)c1 the “activity, negative = inhibition” value was 1.91%. Oc1ccc(Cl)cc1/C=C/c1ccc2cccc(O)c2n1 was tested, and the Potency was 9.53 µM (active). With O=Cc1c(Sc2ccccn2)nc2ccccn2c1=O the “activity, negative = inhibition” value was -11%. With CN1C2CCC1/C(=C\c1ccc(F)cc1)C(=O)/C2=C/c1ccc(F)cc1 the “activity, negative = inhibition” value was 2.61%. O=C1C(=Cc2cccc(Cl)c2)Cc2ccccc21 was tested, and the Potency was 1.07 µM (active). For Brc1cc2c(cc1/C=N/Nc1nc3ccccc3s1)OCO2, the Potency was 2.69 µM (active). COn1c(-c2ccccc2)nc2c1CCc1c-2no[n+]1[O-] was tested, and the “activity, negative = inhibition” value was 0.412%. For O=C(Nc1nc2c(Cl)cccc2s1)c1ccc([N+](=O)[O-])o1, the Potency was 10.7 µM (active). For CCCCC1C(=O)N(c2ccccc2)N(c2ccc(O)cc2)C1=O (stereo not drawn), the Potency was 10.7 µM (active). With Cc1noc(C)c1COc1ccccc1C(=O)NNC(=O)c1ccccc1F the “activity, negative = inhibition” value was -1.09%. CC1Oc2ccccc2OC1C(=O)Nc1ccccn1 (stereo not drawn) was tested, and the “activity, negative = inhibition” value was -0.195%. For O=C(Nc1ccccc1)c1cc([N+](=O)[O-])ccc1Cl, the “activity, negative = inhibition” value was 7.81%. O=[N+]([O-])c1cc(Cl)cc2c1nc(NCCO)c1ccccc12 was tested, and the “activity, negative = inhibition” value was -5.22%. For Cc1cccc(NC(=S)NC(=O)c2cccs2)n1, the Potency was 12 µM (active). Fc1cccc2sc(Nc3nc4ccccc4s3)nc12 was tested, and the Potency was 2.13 µM (active). O=C1C=C(Nc2cccc(Cl)c2)CC(c2ccco2)C1 (stereo not drawn) was tested, and the “activity, negative = inhibition” value was 1.07%. In the case of O=C(CSc1ccc(-c2ccco2)nn1)N1CCCCCC1, the Potency is reported as 16.9 µM (active). In the case of Cc1cc(=O)oc2cc(NC(=O)c3ccccc3Cl)ccc12, the Potency is reported as 5.36 µM (active). In the case of COc1ccc(Cl)cc1C(=O)O/N=C(\N)c1ccccn1, the Potency is reported as 10.7 µM (active). In the case of Cc1ccc(/C=C/C(=O)OCC(=O)Nc2cccnc2Cl)o1, the “activity, negative = inhibition” value is reported as -0.884%. For CCC(CC)c1nnc(NC(=O)/C=C/c2ccco2)s1, the “activity, negative = inhibition” value was -1.49%. For COc1c(Cl)cc(C(=O)NCc2ccco2)cc1Cl, the “activity, negative = inhibition” value was 1.36%. For Cc1cccc2nc3c(nc12)-c1ccccc1C3=O, the “activity, negative = inhibition” value was -28.5%. Cc1nn(-c2ccc3ccccc3c2)c(=O)c2ccccc12 was tested, and the Potency was 3.38 µM (active). O=C(/C=C/c1ccccc1Cl)Nc1nc(-c2cccs2)ns1 was tested, and the Potency was 1.69 µM (active). For Cc1cccc(-c2n[nH]c(=S)n2/N=C/C=C/c2ccco2)c1, the Potency was 10.7 µM (active). In the case of N#Cc1ccccc1N/C=C/C(=O)c1ccc(Cl)cc1, the Potency is reported as 0.12 µM (active). In the case of COc1cc2c(cc1NC(=O)c1ccccc1F)CCCC2, the Potency is reported as 8.49 µM (active). In the case of O=C(N/N=C\C=C\c1ccco1)c1cc(-c2ccc3ccccc3c2)n[nH]1, the Potency is reported as 5.36 µM (active). In the case of COc1ccc(-c2nnc3c4ccccc4c(C)nn23)cc1, the Potency is reported as 7.57 µM (active). COc1ccc(NC(=O)C2CC(=O)N/C(=N/N=C/c3ccco3)S2)cc1 (stereo not drawn) was tested, and the “activity, negative = inhibition” value was -14.5%. In the case of COc1cc(OC)cc(C(=O)O/N=C(\N)c2cccc(C)c2)c1, the Potency is reported as 9.53 µM (active). With NC(=O)c1c(NC(=O)c2ccco2)sc2c1CCC2 the Potency was 2.13 µM (active). For O=C(Nc1nc2ccc(F)cc2s1)c1ccc([N+](=O)[O-])o1, the Potency was 2.13 µM (active). O=C1NC(=Nc2ccccc2)S/C1=C\C=C\c1ccco1 was tested, and the Potency was 6.01 µM (active). With Clc1nc(NCc2ccco2)nc(N2CCCCC2)n1 the “activity, negative = inhibition” value was -3.37%. With Cc1ccc2cccc(NC(=S)NC(=O)c3ccccc3)c2n1 the Potency was 6.01 µM (active). For CS(=O)(=O)N1CCN(c2ccccc2NC(=O)c2ccc([N+](=O)[O-])o2)CC1, the “activity, negative = inhibition” value was 3.04%. O=C(OCC(=O)N1CCCC1)c1cc([N+](=O)[O-])ccc1Cl was tested, and the “activity, negative = inhibition” value was -1.21%. For COC(=O)c1scc(C)c1NC(=O)c1ccc(Cl)cc1, the “activity, negative = inhibition” value was 5.2%. With C=C(NC(=O)C(=C)NC(=O)c1csc(C2=NC3c4csc(n4)C4NC(=O)c5csc(n5)C(C(C)(O)C(C)O)NC(=O)C5CSC(=N5)/C(=C/C)NC(=O)C(C(C)O)NC(=O)c5csc(n5)C3(CC2)NC(=O)C(C)NC(=O)C(=C)NC(=O)C(=C)NC(=O)C(C(C)C)NC2C=Cc3c(C(C)O)cc(nc3C2O)C(=O)OC4C)n1)C(N)=O (stereo not drawn) the Potency was 7.57 µM (active). Cn1cc([N+](=O)[O-])c(C(=O)Nc2ccc(-c3nc4ccccc4o3)cc2)n1 was tested, and the Potency was 8.49 µM (active). With CCOc1cc2c(c3c1C(c1ccccc1)N(S(=O)(=O)c1ccc(C)cc1)C3)C(=O)C=CC2=O (stereo not drawn) the Potency was 0.601 µM (active). With Cc1ccc(NC(=O)c2ccc([N+](=O)[O-])s2)cc1S(=O)(=O)N1CCOCC1 the “activity, negative = inhibition” value was -3.39%. With O=C(Oc1ccccc1/C=C\C(=O)c1cc2ccccc2o1)c1ccccc1 the Potency was 1.07 µM (active). In the case of CC(=O)Nc1ccc2nc(NC(=O)c3ccco3)sc2c1, the Potency is reported as 2.39 µM (active). Oc1ccccc1C=NN=C1c2ccccc2-c2ccccc21 was tested, and the Potency was 4.26 µM (active). For CCCNC(=O)c1ccc(S(=O)(=O)c2ccc(OC)cc2)c([N+](=O)[O-])c1, the “activity, negative = inhibition” value was -1.58%. O=C(NNC(=O)C12CC3CC(CC(C3)C1)C2)c1cccc([N+](=O)[O-])c1 was tested, and the “activity, negative = inhibition” value was -24.4%. With Clc1ccc(C=Cc2ccccn2)cc1 the Potency was 0.379 µM (active). O=C(/C=C/c1ccco1)Nc1ccc(Cl)c(-c2nc3cc(Cl)ccc3o2)c1 was tested, and the Potency was 10.7 µM (active). In the case of Cc1nn2c(-c3ccco3)nnc2c2ccccc12, the Potency is reported as 16.9 µM (active). In the case of O=C(CSc1nnc(-c2ccco2)c(-c2ccco2)n1)c1ccccc1, the Potency is reported as 2.69 µM (active). For CCOC(=O)Cc1csc(NC(=O)/C=C/c2ccco2)n1, the Potency was 4.26 µM (active). With O=C(CCCCCCC(=O)Nc1ccccc1)NO the “activity, negative = inhibition” value was -18.5%. In the case of O=C1C=C(C#Cc2ccccc2)C[C@@H](c2ccc(F)cc2)C1, the “activity, negative = inhibition” value is reported as -5.22%. O=C(C=Cc1ccco1)c1ccc2ccccc2c1 was tested, and the Potency was 0.239 µM (active). In the case of O=C(N/N=C/c1ccc(Br)s1)c1cccs1, the Potency is reported as 6.75 µM (active). For O=C(C=Cc1ccccc1Cl)c1ccccc1, the Potency was 0.953 µM (active). For CN1CCN(CCCNC(=O)c2cc3c(=O)n(C)c4ccccc4c3s2)CC1, the “activity, negative = inhibition” value was -18.5%. With CCOCCCNC(=O)c1ccc(-n2c(-c3ccccc3)cc3c2CCC(C)C3)cc1 (stereo not drawn) the “activity, negative = inhibition” value was 7.91%. In the case of COc1nc2ccc(C)cc2cc1-c1noc(-c2ccccc2)n1, the “activity, negative = inhibition” value is reported as -6.47%. With Nc1c(C(=O)c2cccs2)oc2ccccc12 the Potency was 9.53 µM (active). CCOC(=O)c1ccc(NC(=O)c2nc(S(=O)(=O)Cc3ccccc3)ncc2Cl)cc1 was tested, and the Potency was 1.69 µM (active). In the case of O=[N+]([O-])c1ccc(Cl)cc1C=NNc1ccccn1, the “activity, negative = inhibition” value is reported as -18.3%. In the case of COc1ncccc1-c1cc2nc(NCCNC(C)=O)n(C)c(=O)c2s1, the Potency is reported as 15.1 µM (active). For CS(=O)(=O)c1nc(S(=O)(=O)c2ccc(Cl)cc2)c(N2CCOCC2)s1, the “activity, negative = inhibition” value was 0.161%. In the case of Oc1ccc2ccccc2c1N=Nc1ccccn1, the Potency is reported as 10.7 µM (active). For CC(/C=C/c1ccco1)=N\NC(=O)CNc1ccc2ccccc2c1, the Potency was 15.1 µM (active). CCNc1ccc(-c2nc(-c3ccco3)no2)cc1[N+](=O)[O-] was tested, and the Potency was 0.19 µM (active). In the case of Cc1sc(NC(=S)NC(=O)c2ccccc2)c(C#N)c1C, the Potency is reported as 12 µM (active). COc1cccc(NC(=O)c2cc(Cl)nnc2Cl)c1 was tested, and the “activity, negative = inhibition” value was -19.3%. For S=C(NNc1ccc2ccccc2c1)NC1CCCCC1, the Potency was 6.75 µM (active). For Cc1n[nH]c(=S)n1/N=C/c1ccc(-c2ccccc2[N+](=O)[O-])o1, the Potency was 9.53 µM (active).
% is scaled to controls: 0 for no effect and ±100 for the full control effect; potency is read from the fitted curve at half-maximal effect.
Also: nearly all actives have a fitted effect of over 65% in size.
